Assay results from PubChem BioAssay AID1347171 (National Center for Advancing Translational Sciences (NCATS), 2019).
Results filed as inconclusive are left out. Values without a mark were called inactive. Activity calls are given as the source filed them. Calls follow the shape of the dose curve; as a rule, active = well fitted inhibition curve with a large enough effect; inconclusive = small, poorly fitted or top-dose-only effect; inactive = no such curve, though single readings can be large or run the other way.

assay: Orthogonal mCherry assay for qRT-PCR qHTS of selected Zika virus inhibitors; settings: Vero cells, ZIKV-mCherry infection imaging, 48-72 h; series mostly up to 32.6 µM; activity change, negative = inhibition: at the top concentration
Description: Description: Assay Submitters (PI): Avindra Nath, Ph.D., National Institute of Neurological Disorders and Stroke (NINDS), Bethesda, MD Radhakrishnan Padmanabhan, Ph.D., Georgetown University (GU), Washington D.C. Zika Virus causes congenital defects, including microcephaly and is associated with Guillain-Barre syndrome, eningoencephalitis and myelitis in infected adult. […] Using a target-based approach, we hope to establish a screening paradigm to uncover novel, cell-active NS2B-NS3 protease (Zika Virus) specific inhibitors from NCATS' collection of small molecules using qHTS. […] Four assay panel was created to identify potential Zika Virus inhibitors. Namely, (1) GU unlinked NS2B-NS3 AMC tagged protease qHTS, (2) GU unlinked NS2B-NS3 Rhodamine tagged protease qHTS, (3) NINDS linked NS2B-NS3 AMC tagged protease qHTS, (4) NINDS linked NS2B-NS3 Rhodamine tagged protease qHTS. Inhibitors of the Zika virus primary screens are confirmed using qRT-PCR secondary assays, mCherry orthogonal assay, and Vero cells viability counterscreen. Early Translation Branch (ETB) National Center for Advancing Translational Sciences (NCATS), Rockville, MD National Institute of Health (NIH), Bethesda, Maryland
384 well ZIKV-mCherry Assay: We have developed a new orthogonal imaging assay in 384-well plate format, which uses recombinant virus ZIKV-mCherry in Vero cells. Briefly, 30 microL of Vero cells derived from a green monkey cell line, were dispensed by Multidrop Dispenser into a clear solid bottom black 384 well plate (ultracarrier, Perkin Elmer LifeSciences) at a concentration of 5,000 cells per well. The plate was incubated overnight in a CO2 incubator at 37 degrees C. Compounds were delivered as a 126 nL DMSO solution by Kalypsys pintool transfer. Following compound transfer, 10 microL of ZIKV-mCherry was added at an MOI of 1 and incubated in a CO2 incubator for 48-72 hrs at 37 degrees C. After sufficient incubation of infected cells in test plates, 8 microL of 32% PFA was dispensed into assay plates to fix cells and incubated for 20 min at room temperature. Plates were washed 3 times with PBS using BioTek EL406 microplate washer/dispenser. After washing, 30 microL of PBS with 0.01% TX-100 containing Hoechst dye was dispensed into the each well of the plates for nuclear staining. 384-well plates were imaged on an automated, widefield high content imager (INCell 2200, GE Healthcare) using a 10x/0.45 NA lens and standard DAPI (nuclear stain) and mCherry (cy5) excitation and emission filters. The TIFFs were quantitated using the canned Multi Target Analysis protocol (GE Investigator Workstation software v3.7.2). Briefly, nuclei from the DAPI channel were identified using top hat segmentation and a sensitivity setting of 96 and minimum size area of 35 microm2. A recombinant Zika viral infection was monitored in the Cy5 channel (cells) using a 2 microm collar dilation from the nuclear bitmap. mCherry objects with an average nuclear RFU intensity above 450 (3 stdev above mean negative control wells) were considered "mcherry positive" and data was analyzed by percent infection rate.

SMILES	Potency	activity change, negative = inhibition
Cc1cccc(C)c1NS(=O)(=O)c1ccc(NS(=O)(=O)c2ccc3c(c2)OCCO3)cc1	3.55 µM (active)	–
Cc1cc(C(C#N)c2ccc(Cl)cc2)c(Cl)cc1NC(=O)c1cc(I)cc(I)c1O (centres undefined)	–	-28.4%
COc1ccc(NS(=O)(=O)c2ccc(NS(=O)(=O)c3ccc4c(c3)OCCO4)cc2)cc1	–	-5.78%
CC(C)c1ccc2c(c1)c(SC(C)(C)C)c(CC(C)(C)C(=O)O)n2Cc1ccc(Cl)cc1	–	-24.6%
CC(C)=CCc1c2c(c3occ(-c4ccc(O)c(O)c4)c(=O)c3c1O)C=CC(C)(C)O2	–	-39%
CN(Cc1ccc(C(=O)O)cc1)c1ccc(OCc2c(-c3c(Cl)cccc3Cl)noc2C2CC2)nc1C(F)(F)F	14.1 µM (active)	–
CC(C)c1onc(-c2c(Cl)cccc2Cl)c1COc1ccc(/C=C/c2cccc(C(=O)O)c2)c(Cl)c1	25.1 µM (active)	–
COc1cccc(-n2nc(C(=O)O)cc2-c2ccc(C3CCCCC3)c(Cl)c2)c1	25.1 µM (active)	–
N#CC1C(=O)Nc2scc(-c3ccc(-c4ccccc4O)cc3)c2C1=O (centres undefined)	–	-51%
O=C1NC(=O)/C(=C/c2ccc3c(c2)OC(F)(F)O3)S1	–	0.686%
Oc1cccc(-c2c3nc(c(-c4cccc(O)c4)c4ccc([nH]4)c(-c4cccc(O)c4)c4nc(c(-c5cccc(O)c5)c5ccc2[nH]5)CC4)C=C3)c1	7.08 µM (active)	–
Nc1ncnc2c([C@@H]3N[C@H](CO)[C@@H](O)[C@H]3O)c[nH]c12	14.1 µM (active)	–
Cc1cc(NC(=O)c2ccc(Cl)c(Cl)c2)ccc1-c1cc2ccccc2oc1=O	–	33.7%
COc1c(C)c2c(c(O)c1C/C=C(\C)CCC(=O)O)C(=O)OC2	–	-80.8%
Cc1cc2c(C(C)C)c(O)c(O)c(C=O)c2c(O)c1-c1c(C)cc2c(C(C)C)c(O)c(O)c(C=O)c2c1O	–	-104%
O=C(Nc1ccc([N+](=O)[O-])cc1Cl)c1cc(Cl)ccc1O	–	-81.4%
CC[C@H](C)[C@H]1O[C@]2(CC[C@@H]1C)C[C@@H]1C[C@@H](C/C=C(\C)[C@@H](O[C@H]3C[C@H](OC)[C@@H](O[C@H]4C[C@H](OC)[C@@H](O)[C@H](C)O4)[C@H](C)O3)[C@@H](C)/C=C/C=C3\CO[C@@H]4[C@H](O)C(C)=C[C@@H](C(=O)O1)[C@]34O)O2	–	3.23%
CC1(C)CCC(CN2CCN(c3ccc(C(=O)NS(=O)(=O)c4ccc(NCC5CCOCC5)c([N+](=O)[O-])c4)c(Oc4cnc5[nH]ccc5c4)c3)CC2)=C(c2ccc(Cl)cc2)C1	–	288%
CC1=C(C(=O)OCc2ccccc2)C(c2ccc(-c3ccccc3)cc2)NC(=O)N1CCCCCC(=O)O (centres undefined)	–	-69.4%
Nc1ccn([C@@H]2O[C@H](CO)[C@@H](O)C2(F)F)c(=O)n1	–	-78.4%
Oc1cc2ccccc2c2ccccc12	–	8.44% [at 65.2 µM]
COc1cc2c(c(O)c1OC/C=C(\C)CC/C=C(/C)CCC=C(C)C)CN(C(CCC(=O)O)C(=O)O)C2=O (centres undefined)	–	-21.6% [at 16.3 µM]
Cc1ccc(-n2[nH]c(C)c(N=Nc3cccc(-c4cccc(C(=O)O)c4)c3O)c2=O)cc1C	–	539%
CC(C)c1cc(C(C)C)c(CC(=O)NS(=O)(=O)Oc2c(C(C)C)cccc2C(C)C)c(C(C)C)c1	–	-70.7%
